Results from the supplement of paper PMC10338343.
± gives the standard deviation.

Experiments:
[1] = system: MILI (PIWIL2) piRISC loaded with piRNA #1 (26 nt); experiment: pre-steady-state target cleavage rate (min^-1); guide: piRNA #1 5'p-UGAGGUAGUAGGUUGUAUAGUAUCCA; higher = faster piRNA-guided slicing of the target; conditions: auxiliary factor: 500 nM mouse GTSF1
Procedure, shortened: (§1)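 Using HEPES–potassium acetate buffer at 33 °C, 1 nM active affinity-purified piRISC with a single synthetic guide was mixed with 0.1 nM transcribed, DNA-blocked target RNA library for 0–8 or 0–960 min, with or without 500 nM GTSF1 partner protein. Uncleaved targets were sequenced and normalised to depth and to weakly complementary targets, and three trials were pooled with k3 capped at 0.0001 min^-1. A burst-and-steady-state fit gave the pre-steady-state cleavage rate.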

[2] = system: EfPiwi piRISC loaded with piRNA #1 (26 nt); experiment: pre-steady-state target cleavage rate (min^-1); auxiliary factor: 500 nM Ephydatia muelleri Gtsf1; guide: piRNA #1 5'p-UGAGGUAGUAGGUUGUAUAGUAUCCA; MIWI and MILI are mouse PIWI proteins and EfPiwi is from a freshwater sponge; tags in brackets are library labels; higher = faster piRNA-guided slicing of the target
Procedure, shortened: as §1

## GGAGACGAUACUAUACAAGCUACUACCACA
[1]
  pre-steady-state target cleavage rate: 0.311 ± 0.016
[2]
  pre-steady-state target cleavage rate: 0.00387 ± 0.0017

## GGAGAGGAUCUAUACAACCUACUACCUCA
[1]
  pre-steady-state target cleavage rate: 0.171 ± 0.013
[2]
  pre-steady-state target cleavage rate: 0.00612 ± 0.0048

## GGAGAGGUUUCUAUACAACCUACUACCUCA
[1]
  pre-steady-state target cleavage rate: 0.14 ± 0.013
[2]
  pre-steady-state target cleavage rate: 0.00427 ± 0.004

## GGAGACGAUAGAAUACAACCUACUACCUCA
[1]
  pre-steady-state target cleavage rate: 0.137 ± 0.013
[2]
  pre-steady-state target cleavage rate: 0.00812 ± 0.0043

## GGAGUGGUUACUAUACAACCUACUAGCUCA
[1]
  pre-steady-state target cleavage rate: 0.0259 ± 0.0059
[2]
  pre-steady-state target cleavage rate: 0.00221 ± 0.001

## GGAGACGAUACUAUACAAGCUACAACCUCA
[1]
  pre-steady-state target cleavage rate: 0.211 ± 0.018
[2]
  pre-steady-state target cleavage rate: 0.00442 ± 0.0022

## GGAGUGGAUACUAUACAACCUGCUACCUCA
[1]
  pre-steady-state target cleavage rate: 0.0658 ± 0.0067
[2]
  pre-steady-state target cleavage rate: 0.0792 ± 0.029

## GGAGACGAUACAAUACAACCAACUACCUCA
[1]
  pre-steady-state target cleavage rate: 0.0105 ± 0.0027
[2]
  pre-steady-state target cleavage rate: 0.0037 ± 0.0029

## GGAGACCAUACUAUACAACCUACUAGCCUCA
[1]
  pre-steady-state target cleavage rate: 0.176 ± 0.024
[2]
  pre-steady-state target cleavage rate: 0.00697 ± 0.0031

## GGAGACCUUACUAUGCAACCUACUACCUCA
[1]
  pre-steady-state target cleavage rate: 0.158 ± 0.011
[2]
  pre-steady-state target cleavage rate: 0.0061 ± 0.0032

## GGAGACGAUACUAUAUCAACCUACUACCUCA
[1]
  pre-steady-state target cleavage rate: 0.123 ± 0.013
[2]
  pre-steady-state target cleavage rate: 0.0198 ± 0.0082

## GGAGACCUUACUAUACAACCUACUAACCUCA
[1]
  pre-steady-state target cleavage rate: 0.178 ± 0.018
[2]
  pre-steady-state target cleavage rate: 0.00393 ± 0.0038

## GGAGUGGAUUCUAUACAACCUACUACGUCA
[1]
  pre-steady-state target cleavage rate: 0.0598 ± 0.0076
[2]
  pre-steady-state target cleavage rate: 0.0027 ± 0.0024

## GGAGAGGAUACUAAACAACCUACUUCCUCA
[1]
  pre-steady-state target cleavage rate: 0.0102 ± 0.0039
[2]
  pre-steady-state target cleavage rate: 0.00239 ± 0.0016

## GGAGAGGAUACUGUACAACCUACUACCUCA
[1]
  pre-steady-state target cleavage rate: 0.121 ± 0.012
[2]
  pre-steady-state target cleavage rate: 0.0789 ± 0.029

## GGAGACCAUUCUUUACAACCUACUACCUCA
[1]
  pre-steady-state target cleavage rate: 0.0902 ± 0.012
[2]
  pre-steady-state target cleavage rate: 0.0111 ± 0.0056

## GGAGUGGAUACUAUAACAACCUACUACCUCA
[1]
  pre-steady-state target cleavage rate: 0.171 ± 0.0095
[2]
  pre-steady-state target cleavage rate: 0.0556 ± 0.021

## GGAGACCUAUGAUUACAACCUACUACCUCU [g2:g17:cont:t1U]
[1]
  pre-steady-state target cleavage rate: 0.00674 ± 0.0025
[2]
  pre-steady-state target cleavage rate: 0.732 ± 0.29

## GGAGUGGAUAGUAUACAACCUACUACCACA
[1]
  pre-steady-state target cleavage rate: 0.0277 ± 0.0092
[2]
  pre-steady-state target cleavage rate: 0.00327 ± 0.0018

## GGAGUGGAUACAAUACAACCAACUACCUCA
[1]
  pre-steady-state target cleavage rate: 0.00919 ± 0.0019
[2]
  pre-steady-state target cleavage rate: 0.00289 ± 0.0015

## GGAGACCUAUCUAUACAAGCUACUACGUCA
[1]
  pre-steady-state target cleavage rate: 0.112 ± 0.012
[2]
  pre-steady-state target cleavage rate: 0.00274 ± 0.0026

## GGAGACCAUACUAUACAAGCUACUACGUCA
[1]
  pre-steady-state target cleavage rate: 0.139 ± 0.022
[2]
  pre-steady-state target cleavage rate: 0.00359 ± 0.0023

## GGAGUCGAUACUAUACAAGCUACUACCUCA
[1]
  pre-steady-state target cleavage rate: 0.142 ± 0.011
[2]
  pre-steady-state target cleavage rate: 0.00581 ± 0.0024

## GGAGUGGAUACUAUACAACCUACUACCGUCA
[1]
  pre-steady-state target cleavage rate: 0.0282 ± 0.006
[2]
  pre-steady-state target cleavage rate: 0.00748 ± 0.0027

## GGAGACGAUACUAUACAACCUACUACCUUCA
[1]
  pre-steady-state target cleavage rate: 0.194 ± 0.018
[2]
  pre-steady-state target cleavage rate: 0.0163 ± 0.0063

## GGAGACCAUACUAUACAACCUACGUACCUCA
[1]
  pre-steady-state target cleavage rate: 0.11 ± 0.018
[2]
  pre-steady-state target cleavage rate: 0.00254 ± 0.0023

## GGAGACCAUACUAUACAACCUACUAACCUCA
[1]
  pre-steady-state target cleavage rate: 0.226 ± 0.019
[2]
  pre-steady-state target cleavage rate: 0.00357 ± 0.0025

## GGAGUCGAUACUAUACUACCUACUACCUCA
[1]
  pre-steady-state target cleavage rate: 0.19 ± 0.012
[2]
  pre-steady-state target cleavage rate: 0.00591 ± 0.0029

## GGAGACGAUACUAUACAAGCUACUUCCUCA
[1]
  pre-steady-state target cleavage rate: 0.167 ± 0.016
[2]
  pre-steady-state target cleavage rate: 0.00404 ± 0.0021

## GGAGACGAUACUAUACAUCCUACUUCCUCA
[1]
  pre-steady-state target cleavage rate: 0.157 ± 0.028
[2]
  pre-steady-state target cleavage rate: 0.00415 ± 0.0023

## GGAGUGGAUACUAUACAUCCUACAACCUCA
[1]
  pre-steady-state target cleavage rate: 0.165 ± 0.014
[2]
  pre-steady-state target cleavage rate: 0.00378 ± 0.0019

## GGAGACCUUACUAUUCAACCUACUACCUCA
[1]
  pre-steady-state target cleavage rate: 0.15 ± 0.012
[2]
  pre-steady-state target cleavage rate: 0.00413 ± 0.0039

## GGAGUGGAUACUAGACAACCUACUACCUCA
[1]
  pre-steady-state target cleavage rate: 0.193 ± 0.011
[2]
  pre-steady-state target cleavage rate: 0.226 ± 0.081

## GGAGACCAUAGUAUACAACCUACUAGCUCA
[1]
  pre-steady-state target cleavage rate: 0.0143 ± 0.0053
[2]
  pre-steady-state target cleavage rate: 0.00326 ± 0.0032

## GGAGACGAUACUAUUACAACCUACUACCUCA
[1]
  pre-steady-state target cleavage rate: 0.172 ± 0.011
[2]
  pre-steady-state target cleavage rate: 0.0508 ± 0.019

## GGAGACCUAUGAUAUGUUGCUACUACCUA
[1]
  pre-steady-state target cleavage rate: < 0.0001
[2]
  pre-steady-state target cleavage rate: < 0.0001

## GGAGACGAAACUAUACAACCUACUACGUCA
[1]
  pre-steady-state target cleavage rate: 0.0713 ± 0.022
[2]
  pre-steady-state target cleavage rate: 0.00245 ± 0.0024

## GGAGAGGAUACUAAUACAACCUACUACCUCA
[1]
  pre-steady-state target cleavage rate: 0.147 ± 0.011
[2]
  pre-steady-state target cleavage rate: 0.128 ± 0.048

## GGAGACGAUACUAUCAACCUACUACCUCA
[1]
  pre-steady-state target cleavage rate: 0.14 ± 0.012
[2]
  pre-steady-state target cleavage rate: 0.0106 ± 0.0051

## GGAGACCUAUCUAUACAACCUACUACUUCA
[1]
  pre-steady-state target cleavage rate: 0.0866 ± 0.0097
[2]
  pre-steady-state target cleavage rate: 0.0119 ± 0.0067

## GGAGUGGAUACUAUACAACCUACUACCUCG [g2:g26:cont:t1G]
[1]
  pre-steady-state target cleavage rate: 0.164 ± 0.011
[2]
  pre-steady-state target cleavage rate: 0.0718 ± 0.025

## GGAGUGGAUACUAUACAAGCUACAACCUCA
[1]
  pre-steady-state target cleavage rate: 0.142 ± 0.014
[2]
  pre-steady-state target cleavage rate: 0.00371 ± 0.0018

## GGAGACGUUACUAUACAAGCUACUACCUCA
[1]
  pre-steady-state target cleavage rate: 0.216 ± 0.017
[2]
  pre-steady-state target cleavage rate: 0.00435 ± 0.002

## GGAGACGAUACUAUACAACUACUACCUCA
[1]
  pre-steady-state target cleavage rate: 0.0571 ± 0.0061
[2]
  pre-steady-state target cleavage rate: 0.00742 ± 0.0033

## GGAGACCAUUCUAUACAACCUUCUACCUCA
[1]
  pre-steady-state target cleavage rate: 0.0122 ± 0.0038
[2]
  pre-steady-state target cleavage rate: 0.00336 ± 0.0032

## GGAGUGGUUACUAUACAACCUACUACGUCA
[1]
  pre-steady-state target cleavage rate: 0.0604 ± 0.011
[2]
  pre-steady-state target cleavage rate: 0.00307 ± 0.0016

## GGAGUGGAUACUAUACUACCUUCUACCUCA
[1]
  pre-steady-state target cleavage rate: 0.0207 ± 0.0034
[2]
  pre-steady-state target cleavage rate: 0.00331 ± 0.0022

## GGAGACCUUACUAUACAACCUACUACGUGA
[1]
  pre-steady-state target cleavage rate: 0.137 ± 0.024
[2]
  pre-steady-state target cleavage rate: 0.00535 ± 0.0036

## GGAGACGAUACUACACAACCUACUACCUCA
[1]
  pre-steady-state target cleavage rate: 0.203 ± 0.019
[2]
  pre-steady-state target cleavage rate: 0.00692 ± 0.0032

## GGAGACGAUACAAAACAACCUACUACCUCA
[1]
  pre-steady-state target cleavage rate: 0.149 ± 0.018
[2]
  pre-steady-state target cleavage rate: 0.00359 ± 0.0033

## GGAGACGAUACUAAACAUCCUACUACCUCA
[1]
  pre-steady-state target cleavage rate: 0.267 ± 0.021
[2]
  pre-steady-state target cleavage rate: 0.00359 ± 0.0026

## GGAGACCUUAGAAUACAACCUACUACCUCA
[1]
  pre-steady-state target cleavage rate: 0.011 ± 0.004
[2]
  pre-steady-state target cleavage rate: 0.00613 ± 0.0038

## GGAGAGUGAUACUAUACAACCUACUACCUCA
[1]
  pre-steady-state target cleavage rate: 0.227 ± 0.016
[2]
  pre-steady-state target cleavage rate: 0.171 ± 0.053

## GGAGAGGAUAGUAUACAACCUACUAGCUCA
[1]
  pre-steady-state target cleavage rate: 0.00705 ± 0.0035
[2]
  pre-steady-state target cleavage rate: 0.00348 ± 0.0023

## GGAGAGGAUACUAUACAACCUACAACCUCA
[1]
  pre-steady-state target cleavage rate: 0.111 ± 0.015
[2]
  pre-steady-state target cleavage rate: 0.00428 ± 0.0019

## GGAGACCAUACUAUACAACCUACUACCUUA
[1]
  pre-steady-state target cleavage rate: 0.22 ± 0.024
[2]
  pre-steady-state target cleavage rate: 0.0127 ± 0.0048

## GGAGACCUUGCUAUACAACCUACUACCUCA
[1]
  pre-steady-state target cleavage rate: 0.114 ± 0.022
[2]
  pre-steady-state target cleavage rate: 0.00436 ± 0.004

## GGAGUGCAUACUAUACAACCUAGUACCUCA
[1]
  pre-steady-state target cleavage rate: 0.0477 ± 0.0091
[2]
  pre-steady-state target cleavage rate: 0.00414 ± 0.0018

## GGAGAGGAUACUAAACAACCUAGUACCUCA
[1]
  pre-steady-state target cleavage rate: 0.00823 ± 0.004
[2]
  pre-steady-state target cleavage rate: 0.00257 ± 0.002

## GGAGAGGAUAGUAUACUACCUACUACCUCA
[1]
  pre-steady-state target cleavage rate: 0.0295 ± 0.0076
[2]
  pre-steady-state target cleavage rate: 0.00274 ± 0.0027
